Screen size: about 320,000 compounds; about 9,100 (2.8%) were called active. Entries that show only a call come without a potency. Inconclusive results (about 3%) are left out. The call rests on the fitted dose curve; in most records, active means well fitted activation curve with a large enough effect; inconclusive means small, poorly fitted or top-dose-only effect; inactive means no such curve, though single readings can be large or run the other way. The full list was thinned out, with actives kept by preference.
Experiment: qHTS Assay for Rab9 Promoter Activators; further: nearly all actives have a fitted effect of over 60% in size
Details: Huh7 Rab9 promoter-luciferase reporter, luminescence, 24 h; series mostly up to 9.22 µM
How it was run: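 Huh7 cells stably carrying Rab9 promoter–luciferase reporter, plated 1500 cells/well, compound added after 2 h and incubated 24 h at 37 °C; luciferase luminescence then read after 10 min with detection reagent.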
Potency means the concentration at half of the fitted maximal effect.

Row | SMILES | Potency
1 | O=C(Nc1ncccc1O)c1ccc(C(=O)c2ccccc2)cc1 | 4470 nM (active)
2 | Cn1c(=O)n(Cc2ccco2)c(=N)c2c3c(sc21)CCCC3 | inactive
3 | CC(C)(C)C1C/C(=C/c2ccco2)C(=O)/C(=C/c2ccco2)C1 (stereo unspecified) | inactive
4 | CCOC(=O)c1c(NC(=S)NC(=O)/C=C/c2cccs2)sc(C)c1C | inactive
5 | CCOC(=O)c1cc(C(C)C)sc1NC(=O)COC(=O)c1nccnc1N | inactive
6 | O=C(Nc1nc(-c2cccnc2)cs1)c1ccccc1F | 3550 nM (active)
7 | Cc1cccc(-c2nc3ccc(C(=O)NCCN4CCN(C)CC4)cc3nc2-c2cccc(C)c2)c1 | inactive
8 | Cc1cc(C)c(S(=O)(=O)N2CCC(C(=O)OCc3c(C)noc3C)CC2)c(C)c1 | inactive
9 | CCn1c2ccc(F)cc2c2nnc(SCCN3CCOCC3)nc21 | inactive
10 | CCOc1ccc(N2C(=O)CSC2=NC#N)cc1 | inactive
11 | O=C(Nc1ccc2c(c1)OCCO2)C1CCCC1 | inactive
12 | Cc1nc2ccccc2cc1C(=O)N/N=C/c1ccc([N+](=O)[O-])cc1 | inactive
13 | O=[N+]([O-])c1ccc2oc(-c3cccc(O)c3)nc2c1 | 3160 nM (active)
14 | Cc1ccc(C(=O)NNC(=O)c2ccc3c(c2)OCCO3)cc1 | 3980 nM (active)
15 | COc1ccc(C(=O)Nc2ccc(F)cc2F)cc1 | 2510 nM (active)
16 | Cc1ncc(CC(=O)n2cc(C(=O)c3cc(Cl)ccc3O)cn2)s1 | inactive
17 | Cc1ccc(S(=O)(=O)c2nc(NCCCn3ccnc3)sc2Cl)cc1 | inactive
18 | CC(C)CNC(=O)C(=O)NCc1ccccc1 | inactive
19 | C=CCn1c(SCC(=O)Nc2ccc(NC(C)=O)cc2)nc2sc(C)c(C)c2c1=O | inactive
20 | CC(=NCC1CCCO1)c1c(O)[nH]c(=O)[nH]c1=O (stereo unspecified) | inactive
21 | CC(=O)NC12CC3CC(C1)CC(C(=O)N1CCN(C(=O)c4ccco4)CC1)(C3)C2 | inactive
22 | Cc1ccc(C)c(OCc2cc(C(=O)N3CCN(c4cnccn4)CC3)no2)c1 | inactive

Row | SMILES | Potency
23 | COc1ccc(/C=N/S(=O)(=O)c2ccccc2)cc1OC | inactive
24 | CCC(C)N1C(=O)S/C(=C/c2ccc(Sc3nc4ccccc4[nH]3)o2)C1=O (stereo unspecified) | inactive
25 | CCO/N=C(/C)c1c(O)cc(-c2ccccc2)n(-c2ccccc2)c1=O | inactive
26 | C/C(=N\Nc1nc(Nc2ccccc2)nc(N2CCOCC2)n1)c1cccs1 | inactive
27 | CC(OC(=O)/C=C/c1ccccc1)C(=O)Nc1ccc(C(N)=O)cc1 (stereo unspecified) | inactive
28 | O=C(NNc1ncnc2c1cnn2-c1ccccc1)c1ccco1 | inactive
29 | CC1Cc2ccccc2N1S(=O)(=O)c1cccc(C(=O)NCC(c2ccco2)N2CCCC2)c1 (stereo unspecified) | inactive
30 | Cc1[nH][nH]c(=O)c1N=Nc1ccccc1 | inactive
31 | CCOc1ccc(NC(=O)c2ccc(NC(=O)COC(=O)c3ccc(NC(=O)CC#N)cc3)cc2)cc1 | 2240 nM (active)
32 | CC(=O)Oc1ccc(-c2nc3c(C)cccc3c(=O)o2)cc1 | inactive
33 | CN(CCO)Cc1csc2ccc(Br)cc12 | inactive
34 | O=C(COc1nc2ccccc2nc1N1CCOCC1)NCC(F)(F)F | inactive
35 | Cc1ccc(S(=O)(=O)N2CCN(C(=O)COC(=O)c3c(C)noc3C)CC2)c(C)c1 | inactive
36 | COC(=O)c1ccc(C(=O)NC2CC(C)(C)Cc3c2cnn3-c2ccc(F)cc2)nc1 (stereo unspecified) | inactive
37 | O=C(Oc1cccc(NC2=NS(=O)(=O)c3ccccc32)c1)c1ccncc1 | inactive
38 | O=C(CN1C2=NCCN2c2ccccc21)c1cccs1 | inactive
39 | Cc1cc(OCc2cc(C(=O)NCc3cc(C(C)C)no3)no2)cc(C)c1Cl | 1000 nM (active)
40 | O=C(CN1CCN(S(=O)(=O)c2ccc(Cl)s2)CC1)N1CCCCC1 | inactive
41 | Cc1c(Br)c([N+](=O)[O-])nn1CC(=O)N1CCN(Cc2ccccc2)CC1 | inactive
42 | CCOc1ccc(C(=O)CCC(=O)NC2=NCCS2)cc1 | inactive
43 | Cc1ccc(C)c(OCC(=O)NNC(=O)C2CCC2)c1 | inactive
44 | O=C(CCc1ccccc1)NNc1ccc(F)cc1 | inactive

Row | SMILES | Potency
45 | O=C(CSc1nnc(-c2ccco2)n1-c1ccccc1)NCCc1ccccc1 | inactive
46 | COc1ccccc1OCC(=O)OCc1cc(-c2ccco2)on1 | inactive
47 | CCN(CC)C(=O)c1nc[nH]c1C(=O)N(C)Cc1ccccc1 | inactive
48 | CC1(C)NC(=O)N(CC(=O)N2CCN(S(=O)(=O)c3ccccc3F)CC2)C1=O | inactive
49 | COc1ccc(C(=O)/C=C/Nc2ccccn2)cc1 | 100 nM (active)
50 | CN(c1ccc(O)cc1)c1nc(-c2cccnc2)cs1 | inactive
51 | Cc1ccc(NC(=O)COC(=O)CN2CCCCCC2=O)c(C)c1 | inactive
52 | COc1cc(OC)cc(-c2nnc(N(C)C(=O)c3ccncc3)s2)c1 | inactive
53 | CCC(=O)c1ccc(OCC(=O)Nc2ccc(N3CCCCC3)cc2)cc1 | inactive
54 | Cn1c(-c2ccco2)nc2cc3ccccc3cc21 | 3980 nM (active)
55 | Cc1ccc(-c2nc3ccccc3[nH]2)cc1N | 1410 nM (active)
56 | C(=N\n1cnnc1)/c1cccnc1 | inactive
57 | Cc1ccc(-c2nc(-c3ccncc3)no2)c(C)c1 | 2510 nM (active)
58 | CCc1ccc(Nc2nnc(SCC(=O)c3ccc4c(c3)NC(=O)CO4)s2)cc1 | inactive
59 | Cc1ccc(C(=O)Cc2nnc(C)s2)cc1 | 2820 nM (active)
60 | CC(=O)NC12CC3CC(C1)CC(C(=O)N1CCN(S(=O)(=O)c4cccs4)CC1)(C3)C2 | inactive
61 | CCN(CC(=O)Nc1ccccc1C(=O)NC1CC1)Cc1cccs1 | inactive
62 | COc1ccc(CN2CCN(C(=O)c3cc(C4CC4)nn3-c3ccccc3)CC2)cc1F | inactive
63 | CC/C(Cc1ccccc1)=N/NC(=O)CCn1nnc2ccccc21 | inactive
64 | Cc1ccc(-n2c(C)cc(/C=C(\C#N)C(=O)NCC3CCCO3)c2C)cc1 (stereo unspecified) | 3980 nM (active)
65 | CN(C)CCn1c(=S)[nH]c2ccc(Cl)cc2c1=O | inactive
66 | O=C(COC(=O)c1ccc(O)cc1O)NNC(=O)c1cccs1 | inactive

— PubChem BioAssay AID485297 (National Center for Advancing Translational Sciences (NCATS), 2010)
